Data from the supplement of paper PMC7261846.
Counter-ions that a name gives are not always drawn. ± gives the uncertainty stated by the source.

Tested on: Candida albicans SNY425 biofilm
Experiment: biofilm OD600 with compound plus antifungal (OD600 (absorbance)); higher = more biofilm remaining
[1] = assay detail: disruption of 24-h mature biofilm (compound + antifungal for a second 24 h)
[2] = assay detail: sustained inhibition (compound + antifungal during 90-min adherence and 24-h growth)

Row | Structure (SMILES) | biofilm OD600 [1] | biofilm OD600 [2]
1 | NCCCC[C@H](N[C@@H](CCc1ccccc1)C(=O)O)C(=O)N1CCC[C@H]1C(=O)O [Lisinopril] + OC(Cn1cncn1)(Cn1cncn1)c1ccc(F)cc1F [fluconazole] (first compound 12.5 µM) | 0.26 ± 0.0069 | 0.118 ± 0.015
2 | CCC[C@@]1(CCc2ccccc2)CC(O)=C([C@H](CC)c2cccc(NS(=O)(=O)c3ccc(C(F)(F)F)cn3)c2)C(=O)O1 [tipranavir] + C[C@@H]1[C@H](O)[C@@H](C)/C=C/C=C/C=C/C=C/C=C/C=C/C=C/[C@H](O[C@@H]2O[C@H](C)[C@@H](O)[C@H](N)[C@@H]2O)C[C@@H]2O[C@](O)(C[C@@H](O)C[C@@H](O)[C@H](O)CC[C@@H](O)C[C@@H](O)CC(=O)O[C@H]1C)C[C@H](O)[C@H]2C(=O)O [amphotericin B] (first compound 12.5 µM) | 0.264 ± 0.0073 | 0.185 ± 0.0069
3 | O=c1oc(Cl)c(Cl)c2ccccc12 [3,4-Dichloroisocoumarin] + C[C@@H]1[C@H](O)[C@@H](C)/C=C/C=C/C=C/C=C/C=C/C=C/C=C/[C@H](O[C@@H]2O[C@H](C)[C@@H](O)[C@H](N)[C@@H]2O)C[C@@H]2O[C@](O)(C[C@@H](O)C[C@@H](O)[C@H](O)CC[C@@H](O)C[C@@H](O)CC(=O)O[C@H]1C)C[C@H](O)[C@H]2C(=O)O [amphotericin B] (first compound 12.5 µM) | 0.252 ± 0.013 | 0.196 ± 0.0087
4 | NCCCC[C@H](N[C@@H](CCc1ccccc1)C(=O)O)C(=O)N1CCC[C@H]1C(=O)O [Lisinopril] + C[C@@H]1[C@H](O)[C@@H](C)/C=C/C=C/C=C/C=C/C=C/C=C/C=C/[C@H](O[C@@H]2O[C@H](C)[C@@H](O)[C@H](N)[C@@H]2O)C[C@@H]2O[C@](O)(C[C@@H](O)C[C@@H](O)[C@H](O)CC[C@@H](O)C[C@@H](O)CC(=O)O[C@H]1C)C[C@H](O)[C@H]2C(=O)O [amphotericin B] (first compound 12.5 µM) | 0.27 ± 0.012 | 0.173 ± 0.014
5 | CO[C@@H]1[C@H](OC(=O)/C=C/C=C/C=C/C=C/C(=O)O)CC[C@]2(CO2)[C@H]1[C@@]1(C)O[C@@H]1CC=C(C)C [Fumagillin] + CC[C@H](C)C[C@H](C)CCCCCCCCC(=O)N[C@H]1C[C@@H](O)[C@@H](NCCN)NC(=O)[C@@H]2[C@@H](O)CCN2C(=O)[C@H]([C@H](O)CCN)NC(=O)[C@H]([C@H](O)[C@@H](O)c2ccc(O)cc2)NC(=O)[C@@H]2C[C@@H](O)CN2C(=O)[C@H]([C@@H](C)O)NC1=O [caspofungin] (first compound 12.5 µM) | 0.257 ± 0.0085 | 0.166 ± 0.0044
6 | CC(C)c1nc(CN(C)C(=O)N[C@H](C(=O)N[C@@H](Cc2ccccc2)C[C@H](O)[C@H](Cc2ccccc2)NC(=O)OCc2cncs2)C(C)C)cs1 [ritonavir] + OC(Cn1cncn1)(Cn1cncn1)c1ccc(F)cc1F [fluconazole] (first compound 12.5 µM) | 0.249 ± 0.0077 | 0.168 ± 0.014
7 | CCOC(=O)c1ccc(OC(=O)CCCCCNC(=N)N)cc1 [Gabexate mesylate] + CC[C@H](C)C[C@H](C)CCCCCCCCC(=O)N[C@H]1C[C@@H](O)[C@@H](NCCN)NC(=O)[C@@H]2[C@@H](O)CCN2C(=O)[C@H]([C@H](O)CCN)NC(=O)[C@H]([C@H](O)[C@@H](O)c2ccc(O)cc2)NC(=O)[C@@H]2C[C@@H](O)CN2C(=O)[C@H]([C@@H](C)O)NC1=O [caspofungin] (first compound 12.5 µM) | 0.26 ± 0.0083 | 0.181 ± 0.006
8 | CCOC(=O)[C@H](CCc1ccccc1)N[C@@H](C)C(=O)N1CCC[C@H]1C(=O)O [Enalapril] + CC[C@H](C)C[C@H](C)CCCCCCCCC(=O)N[C@H]1C[C@@H](O)[C@@H](NCCN)NC(=O)[C@@H]2[C@@H](O)CCN2C(=O)[C@H]([C@H](O)CCN)NC(=O)[C@H]([C@H](O)[C@@H](O)c2ccc(O)cc2)NC(=O)[C@@H]2C[C@@H](O)CN2C(=O)[C@H]([C@@H](C)O)NC1=O [caspofungin] (first compound 12.5 µM) | 0.266 ± 0.012 | 0.207 ± 0.011
9 | Nc1ccc(CC(CC(=O)O)C(=O)O)cc1 [4-Amino-D, L-benzylsuccinic acid] + C[C@@H]1[C@H](O)[C@@H](C)/C=C/C=C/C=C/C=C/C=C/C=C/C=C/[C@H](O[C@@H]2O[C@H](C)[C@@H](O)[C@H](N)[C@@H]2O)C[C@@H]2O[C@](O)(C[C@@H](O)C[C@@H](O)[C@H](O)CC[C@@H](O)C[C@@H](O)CC(=O)O[C@H]1C)C[C@H](O)[C@H]2C(=O)O [amphotericin B] (first compound 12.5 µM) | 0.293 ± 0.0096 | 0.185 ± 0.0047
10 | CCN1C(=O)C=CC1=O [N-Ethylmaleimide] + C[C@@H]1[C@H](O)[C@@H](C)/C=C/C=C/C=C/C=C/C=C/C=C/C=C/[C@H](O[C@@H]2O[C@H](C)[C@@H](O)[C@H](N)[C@@H]2O)C[C@@H]2O[C@](O)(C[C@@H](O)C[C@@H](O)[C@H](O)CC[C@@H](O)C[C@@H](O)CC(=O)O[C@H]1C)C[C@H](O)[C@H]2C(=O)O [amphotericin B] (first compound 4 µM) | 0.304 ± 0.0086 | 0.189 ± 0.0049
11 | Nc1ccc(CC(CC(=O)O)C(=O)O)cc1 [4-Amino-D, L-benzylsuccinic acid] + CC[C@H](C)C[C@H](C)CCCCCCCCC(=O)N[C@H]1C[C@@H](O)[C@@H](NCCN)NC(=O)[C@@H]2[C@@H](O)CCN2C(=O)[C@H]([C@H](O)CCN)NC(=O)[C@H]([C@H](O)[C@@H](O)c2ccc(O)cc2)NC(=O)[C@@H]2C[C@@H](O)CN2C(=O)[C@H]([C@@H](C)O)NC1=O [caspofungin] (first compound 12.5 µM) | 0.295 ± 0.016 | 0.187 ± 0.0071
12 | O=C[C@@H]1CCCN1C(=O)[C@@H]1CCCN1C(=O)OCc1ccccc1 [Z-Prolyl-prolinal] + C[C@@H]1[C@H](O)[C@@H](C)/C=C/C=C/C=C/C=C/C=C/C=C/C=C/[C@H](O[C@@H]2O[C@H](C)[C@@H](O)[C@H](N)[C@@H]2O)C[C@@H]2O[C@](O)(C[C@@H](O)C[C@@H](O)[C@H](O)CC[C@@H](O)C[C@@H](O)CC(=O)O[C@H]1C)C[C@H](O)[C@H]2C(=O)O [amphotericin B] (first compound 12.5 µM) | 0.262 ± 0.013 | 0.156 ± 0.0083
13 | CC(C)(C)NC(=O)[C@@H]1CN(Cc2cccnc2)CCN1C[C@@H](O)C[C@@H](Cc1ccccc1)C(=O)N[C@H]1c2ccccc2C[C@H]1O [indinavir] + OC(Cn1cncn1)(Cn1cncn1)c1ccc(F)cc1F [fluconazole] (first compound 12.5 µM) | 0.273 ± 0.013 | 0.17 ± 0.015
14 | CNC(=O)[C@H](Cc1c[nH]c2ccccc12)NC(=O)[C@@H](CC(=O)NO)CC(C)C + C[C@@H]1[C@H](O)[C@@H](C)/C=C/C=C/C=C/C=C/C=C/C=C/C=C/[C@H](O[C@@H]2O[C@H](C)[C@@H](O)[C@H](N)[C@@H]2O)C[C@@H]2O[C@](O)(C[C@@H](O)C[C@@H](O)[C@H](O)CC[C@@H](O)C[C@@H](O)CC(=O)O[C@H]1C)C[C@H](O)[C@H]2C(=O)O [amphotericin B] (first compound 12.5 µM) | 0.281 ± 0.01 | 0.194 ± 0.0098
15 | CC(C)CC(=O)N[C@H](C(=O)N[C@H](C(=O)N[C@@H](CC(C)C)[C@@H](O)CC(=O)N[C@@H](C)C(=O)N[C@@H](CC(C)C)[C@@H](O)CC(=O)O)C(C)C)C(C)C [Pepstatin A] + C[C@@H]1[C@H](O)[C@@H](C)/C=C/C=C/C=C/C=C/C=C/C=C/C=C/[C@H](O[C@@H]2O[C@H](C)[C@@H](O)[C@H](N)[C@@H]2O)C[C@@H]2O[C@](O)(C[C@@H](O)C[C@@H](O)[C@H](O)CC[C@@H](O)C[C@@H](O)CC(=O)O[C@H]1C)C[C@H](O)[C@H]2C(=O)O [amphotericin B] (first compound 12.5 µM) | 0.272 ± 0.0097 | 0.199 ± 0.011
16 | CC(C)(C)NC(=O)[C@@H]1C[C@@H]2CCCC[C@@H]2CN1C[C@@H](O)[C@H](Cc1ccccc1)NC(=O)[C@H](CC(N)=O)NC(=O)c1ccc2ccccc2n1 [saquinavir] + C[C@@H]1[C@H](O)[C@@H](C)/C=C/C=C/C=C/C=C/C=C/C=C/C=C/[C@H](O[C@@H]2O[C@H](C)[C@@H](O)[C@H](N)[C@@H]2O)C[C@@H]2O[C@](O)(C[C@@H](O)C[C@@H](O)[C@H](O)CC[C@@H](O)C[C@@H](O)CC(=O)O[C@H]1C)C[C@H](O)[C@H]2C(=O)O [amphotericin B] (first compound 12.5 µM) | 0.243 ± 0.0076 | 0.0922 ± 0.0023
17 | CCC[C@@]1(CCc2ccccc2)CC(O)=C([C@H](CC)c2cccc(NS(=O)(=O)c3ccc(C(F)(F)F)cn3)c2)C(=O)O1 [tipranavir] + OC(Cn1cncn1)(Cn1cncn1)c1ccc(F)cc1F [fluconazole] (first compound 12.5 µM) | 0.256 ± 0.0057 | 0.143 ± 0.0085
18 | NC(=O)c1cccc(-c2cccc(OC(=O)NC3CCCCC3)c2)c1 + C[C@@H]1[C@H](O)[C@@H](C)/C=C/C=C/C=C/C=C/C=C/C=C/C=C/[C@H](O[C@@H]2O[C@H](C)[C@@H](O)[C@H](N)[C@@H]2O)C[C@@H]2O[C@](O)(C[C@@H](O)C[C@@H](O)[C@H](O)CC[C@@H](O)C[C@@H](O)CC(=O)O[C@H]1C)C[C@H](O)[C@H]2C(=O)O [amphotericin B] (first compound 12.5 µM) | 0.295 ± 0.0047 | 0.178 ± 0.0061
19 | COC(=O)N[C@H](C(=O)N[C@@H](Cc1ccccc1)[C@@H](O)CN(Cc1ccc(-c2ccccn2)cc1)NC(=O)[C@@H](NC(=O)OC)C(C)(C)C)C(C)(C)C [atazanavir] + OC(Cn1cncn1)(Cn1cncn1)c1ccc(F)cc1F [fluconazole] (first compound 12.5 µM) | 0.267 ± 0.012 | 0.173 ± 0.0039
